Assay outcomes as filed in PubChem BioAssay.
Only some compounds are listed: those with a hit (about 1.3% of all), similar ones and a draw of the others.
BRCA1 expr up – activators of BRCA1 expression; 380,000 tested, 1.1% active; Potency, µM (series often up to 46.1 µM), inactives show top-dose activation, usual class: activators; MCF7-BRCA1-FFLuc reporter, luminescence, 48 h; response scale: scaled: vehicle 0%, 10 µM genistein 100%; note: potency is the fitted concentration of half-maximal effect; nearly all actives have a fitted effect of over 80% in size
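Using MCF7 cells harboring a BRCA1 firefly luciferase reporter, plated 2 h before compound pinning, the screen measured luminescence after 48 h incubation. Responses were normalized to DMSO and 10 microM genistein, then fitted for concentration-effect.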
IL-2 act – IL-2 activation. IL-2 activation reporter assay, cell-based qHTS; stimulated with anti-CD3/CD4/CD28 beads; in transgenic mouse T cells. activation, % (series mostly up to about 46 µM). 360,000 tested, 0.065% active. AID 652025; in the data active = activation above about 50%; inconclusive = mostly about 30% to 49%; note: 0% is about no effect
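First, unstimulated transgenic mouse T cells were exposed to compound for 60 min. Next, anti-CD3/anti-CD4-coated beads with anti-CD28 were added. Finally, after 18 h at 37 degrees C, EGFP and DsRed were imaged.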
Apoferritin bind – candidate novel general anesthetic via apoferritin binding | P02791 | apoferritin/1-aminoanthracene competitive binding, fluorescence | Potency, µM (titrated, usually from 77.5 µM), for the others: at the highest dose activity change, negative = displacement, hits mostly inhibitors | 350,000 tested, 0.074% active; note: potency is the fitted concentration of half-maximal effect; % is set by controls: 0 for no effect and ±100 for the full control effect; nearly all actives have a fitted effect of over 20% in size
Target sequence (P02791 2-175 limits assumed): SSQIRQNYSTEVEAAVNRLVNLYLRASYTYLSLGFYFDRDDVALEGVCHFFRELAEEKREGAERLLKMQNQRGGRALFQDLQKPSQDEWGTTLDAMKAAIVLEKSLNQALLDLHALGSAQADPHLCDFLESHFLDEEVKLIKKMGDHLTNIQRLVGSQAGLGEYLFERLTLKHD
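Horse-spleen apoferritin (10 uM) in 50% saturated 1-aminoanthracene in PBS was incubated 10 min at room temperature with compound. Fluorescence (ex 380, em 535 nm) was normalized to free and bound 1-AMA, with concentration-response fitted by a four-parameter Hill equation.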
a7 integrin act – integrin-mediated muscular dystrophy alleviation activation; alpha7betagal myoblasts, beta-gal FDG fluorescence, 48 h; Potency, µM (highest dose often 38.3 µM), for the others: at the top dose activation, most hits filed as activators; 350,000 tested, 0.064% active; AID 624291;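 note: potency is the fitted concentration of half-maximal effect; 100% = response of the positive control SU9516; nearly all actives have a fitted effect of over 60% in size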
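alpha7betagal+/- myoblasts (passage 13, 250/well) treated 48 h at 37C with compounds at 1:260 dilution of DMSO stock. Lysed, then beta-galactosidase activity read as FDG fluorescence (ex 480/em 540) after 30 min, with pre-read for autofluorescence.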
PKM2 act – PKM2 (human) enzyme activation | Potency, µM (titrated, usually from 57.5 µM), without a hit: top-dose activation, hits mostly activators | AID 1631 | purified PKM2, Kinase-Glo ATP luminescence, activation; response scale: 0% is enzyme alone, no compound | P14618 | 260,000 tested, 0.34% active; note: potency is the fitted concentration of half-maximal effect; % is set by controls: 0 for no effect and ±100 for the full control effect; nearly all actives have a fitted effect of over 55% in size
Target sequence (P14618 whole entry, looked up): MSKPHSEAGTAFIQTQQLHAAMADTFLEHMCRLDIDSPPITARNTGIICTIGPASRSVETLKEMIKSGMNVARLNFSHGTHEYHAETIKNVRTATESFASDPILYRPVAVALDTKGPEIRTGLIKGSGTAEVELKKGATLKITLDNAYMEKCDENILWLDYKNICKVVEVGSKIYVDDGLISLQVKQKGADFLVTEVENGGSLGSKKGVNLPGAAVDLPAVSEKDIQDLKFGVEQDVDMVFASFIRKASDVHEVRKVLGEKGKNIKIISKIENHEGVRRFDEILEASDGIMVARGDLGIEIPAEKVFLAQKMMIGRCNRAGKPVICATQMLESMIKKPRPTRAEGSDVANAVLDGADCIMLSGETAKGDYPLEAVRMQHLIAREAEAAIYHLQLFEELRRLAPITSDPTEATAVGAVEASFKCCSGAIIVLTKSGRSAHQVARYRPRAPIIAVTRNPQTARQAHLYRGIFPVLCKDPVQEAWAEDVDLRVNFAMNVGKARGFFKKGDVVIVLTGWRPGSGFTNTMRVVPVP
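Purified hPK-M2 (>95%) run at intermediate activity with 0.1 mM ADP and 0.5 mM PEP in 50 mM imidazole pH 7.2, KCl, MgCl2; 1 h room temperature. ATP formed read by Kinase-Glo luminescence; normalized to uninhibited and no-enzyme controls.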
The depositor's hits bear a star; ? = inconclusive; / = no result shown; [ ] = dose if it differs, or a comment. Unless noted, calls come from the whole dose curve; as a rule, active = well fitted curve in the direction sought with a large enough effect; inconclusive = small, poorly fitted or top-dose-only effect, or another doubt; inactive = no such curve, though single readings can be large; an effect the other way counts as inactive or inconclusive.

SMILES	BRCA1 expr up	IL-2 act	Apoferritin bind	a7 integrin act	PKM2 act
CN(C)/C=C(\C#N)C(=O)Nc1ccc(F)c(Cl)c1	7.9µM*	-1	-3%	20%	2%
CNC(=S)Nc1cccc(C(=O)OC)c1	7.1µM*	0	-2%	10%	1%
O=C(Cc1ccc(Br)cc1)N1CCCCCC1	10µM*	0	?	20%	-4%
Cc1ccc(OCC(=O)OCc2cc(=O)n3nc(C4CCCCC4)sc3n2)cc1C	0%	/	?	/	/
Cc1ccc(/C(N)=N/OC(=O)Cc2cccs2)cc1	11µM*	-3	-17%	-13%	-6%
COC(=O)C(Cc1c[nH]c2ccccc12)NC(=O)c1ccc2nc[nH]c2c1 (stereo not given)	10µM*	5	/	17%	/
Nc1ccc(-c2cc3ccccc3[nH]2)cc1	0%	/	/	/	/
CNc1cccc(-c2cccc(O)c2)n1	10µM*	0	/	/	/
Cc1ccc(-c2cc(NC(=O)C(C)Oc3ccccc3F)on2)cc1 (stereo not given)	/	/	-5%	/	/
CCOc1ccc2nc(N(Cc3cccnc3)C(=O)c3ccco3)sc2c1	/	/	-8%	/	/
O=C(NCC(c1ccco1)S(=O)(=O)c1cccs1)c1ccc(C(F)(F)F)cc1 (stereo not given)	/	/	-4%	/	/
O=C(COc1ccccc1Br)NCc1ccccn1	11µM*	-2	-22%	17%	0%
COc1cccc(/C=c2/[nH]c(=O)/c(=C\c3cccc(OC)c3OC)[nH]c2=O)c1OC	-4%	/	/	/	/
O=C(COC(=O)c1cccs1)Nc1nc(-c2ccccc2)cs1	84%	0	2%	8%	-18%
CCCCC(Sc1ccc2nnc(-c3ccccn3)n2n1)C(=O)O (stereo not given)	10%	/	/	/	/
CCCCCCOc1ccc(CC(=O)O)cc1	10%	/	/	/	/
Cc1ccc(CONC(=O)c2ccccc2)cc1	2.2µM*	-2	-2%	40%	-10%
O=C(Cc1csc(NC(=O)Nc2ccc(Cl)cc2)n1)NCc1ccccn1	11µM*	0	/	27%	/
Cc1ccc(-c2csc3nc[nH]c(=O)c23)cc1C	1%	-2	?	-19%	0%
Cc1ccc(COc2ccc3c(c2)OCO3)cc1	?	3	-21%	13%	-17%
CN(C)c1ccc(CNC(=O)C2CCCN(S(=O)(=O)c3ccc4c(c3)oc(=O)n4C)C2)cc1 (stereo not given)	2%	/	1%	/	/
O=C(CSc1ncn[nH]1)c1ccc2c(c1)OCCO2	73%	-1	-7%	7%[7.66 µM]	2%
O=C(CN1C(=O)NC2(CCCCC2)C1=O)Nc1ccc2c(c1)OCCCO2	5µM*	0	/	15%	/
Cc1nn(-c2ccccc2)c(Cl)c1/C=N/NC(=O)c1ccco1	6.3µM*	0	-9%	-1%	-2%
CCOC(=O)c1cc(CC)sc1N1C(=O)CC(Sc2ncccc2C(=O)O)C1=O (stereo not given)	-27%	-2	-6%	-20%	5%
SMILES	BRCA1 expr up	IL-2 act	Apoferritin bind	a7 integrin act	PKM2 act
CC(=O)N1CCN(c2ccc(NC(=O)c3cccc(Cl)c3)cc2)CC1	11µM*	-1	-5%	12%	0%
Cc1[nH]nc(SCC(=O)Nc2cccc(O)c2)c1[N+](=O)[O-]	-6%	0	-4%	-24%	10µM*
COc1cccc(C(=O)COc2ccc3c(C)c(Cc4ccccc4)c(=O)oc3c2)c1	8%	-5	-7%	1%	4%
Cc1nn(C)c(Sc2ccccc2N)c1[N+](=O)[O-]	-30%	-1	?	-33%	11µM*
CCN1C(=O)c2cccc3c(S(=O)(=O)Nc4nc(C)cs4)ccc1c23	-76%	1	-13%	?	4µM*
CCOC(=O)c1ccc(N2Cc3ccccc3C2)cc1O	13µM*	2	-2%	1%	-7%
Cc1cc(C)cc(-n2nnc(C(=O)NCc3ccco3)c2N)c1	1%	-3	-5%	-2%	-12%
CCOC(=O)N/N=C1/C[C@@H](O)[C@@H](O)[C@@H]2[C@@H]3C(=O)N(C(C)(C)C)C(=O)[C@H]3CC[C@H]12	/	/	-5%[15.3 µM]	/	/
CC(C)c1ccc(/C=N/NC(=O)c2c(Cl)cnn2C)cc1	7.1µM*	1	-13%	-24%	-3%
COc1ccc(N2C(=O)[C@@H]3[C@H](C2=O)[C@H]2C=CC=NN2[C@@H]3C(=O)Nc2ccc(Cl)cc2)cc1	-34%	0	-17%	20%	8.9µM*
C1=Cc2ccccc2/C1=C\c1cc2c3c(c1)CCCN3CCC2	79%	/	/	/	/
CN(CCN(C)c1nc(-c2cccs2)nc2ccccc12)C(=O)OC(C)(C)C	-3%	/	/	/	/
Cc1cccc(Cn2c(SCC(=O)Nc3ccccc3)nc3c2c(=O)[nH]c(=O)n3C)c1	-20%	-3	-7%	7%	1.4µM*
CCC(Oc1ccccc1)C(=O)Nc1ccccc1OCc1cc(=O)n2ccccc2n1 (stereo not given)	/	/	3%	/	/
Clc1ccc(OCc2nc3ccccc3[nH]2)cc1	3.2µM*	-1	-5%	7%	-6%
COc1ccc(NC(=O)c2cn(-c3ccccc3)nc2-c2cc3ccccc3o2)cc1	-3%	0	-16%	13%	6%
O=C(CSc1ccc(F)cc1)NC1CCCCC1	11µM*	0	-7%	18%	1%
COC(=O)c1ccc(OCC(=O)NC2CCCCCC2)cc1	21%	0	?	14%	-1%
O=C(O)CCC(=O)Nc1ccccc1C(=O)NCCc1ccccc1	8.9µM*	-2	0%	15%	-4%
O=C(OCc1cc(=O)n2ccsc2n1)c1ccc(O)cc1O	11µM*	1	/	-22%	/
Cc1ccc(C(=O)O/N=C(\N)c2cccc([N+](=O)[O-])c2)cc1	3.2µM*	5	-13%	6%	-9%
CCOc1ccc(CNc2ccc3c(c2)nc(C)n3C)cc1	11µM*	-3	-8%	-18%	0%
Cc1cc(C)nc(NC(=O)c2cccs2)n1	13%	2	-5%	?	3%
Cc1c(C(=S)Nc2ccccc2)cnn1-c1ccc([N+](=O)[O-])cc1	-30%	1	5%	-19%	6%
CC1CCc2c(sc(NC(=O)COC(=O)C3CCCO3)c2C#N)C1 (stereo not given)	19%	3	-15%	?	1%
